Screening results deposited in PubChem by National Center for Advancing Translational Sciences (NCATS).
Only some compounds are listed: those with a hit (about 2.4% of all), similar ones and a draw of the others.
Pol eta inh-1: qHTS for Inhibitors of Polymerase Eta | DNA polymerase eta (Homo sapiens), Q9Y253 | Potency, µM (highest dose often 114 µM), without a hit: top-dose activity change, negative = inhibition, hits mostly inhibitors | AID 588591, 2011 | actives 1.2% (n = 390,000) | recombinant Pol eta, fluorescent DNA replication assay; also: % is scaled to controls: 0 for no effect and ±100 for the full control effect
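Pol eta (10 nM) was preincubated with compounds for 15 min at room temperature, after which fluorescent replication substrate (50 nM final) was added to start the reaction. Fluorescence was read kinetically at 0 and 10 min.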
FEN1 inh-1: qHTS Assay for the Inhibitors of Human Flap endonuclease 1 (FEN1); P39748; Recombinant FEN1 flap cleavage, fluorescence, 15 min; Potency, µM (series often up to 114 µM), without a hit: at the top dose activity change, negative = inhibition, most hits filed as inhibitors; actives 0.35% (n = 390,000); AID 588795, 2011; also: % is scaled to controls: 0 for no effect and ±100 for the full control effect; nearly all actives have a fitted effect of over 65% in size
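FEN1 at 10 nM, compound pretreatment for 15 min (room temperature), 50 nM final substrate to initiate; endpoint reads at 0 and 15 min; DMSO-only plates used as vehicle background.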
WRN helicase inh: qHTS for Inhibitors of WRN Helicase. actives 0.46% (n = 360,000). Potency, µM (top dose mostly 114 µM), for inactives: top-dose activity change, negative = inhibition, most hits filed as inhibitors. Bifunctional 3'-5' exonuclease/ATP-dependent helicase WRN (Homo sapiens), Q14191. WRN helicase unwinding, fluorescent forked duplex, kinetic; also: % is scaled to controls: 0 for no effect and ±100 for the full control effect; nearly all actives have a fitted effect of over 55% in size
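WRN at 20 nM final preincubated with compound 15 min at room temperature; reaction started with 100 nM fluorophore/quencher forked duplex oligonucleotide and 2 mM ATP final. Unwinding followed kinetically by red fluorescence (ex 525, em 598 nm).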
POLI inh: qHTS for Inhibitors of Polymerase Iota | DNA polymerase iota (Homo sapiens), Q9UNA4 | Pol iota fluorescent replication assay, 10 min | Potency, µM (titrated, usually from 115 µM), for the others: at the top dose activity, negative = inhibition, usual class: inhibitors | actives 1% (n = 390,000)
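Fluorescent replication assay read twice, at 0 min and 10 min after adding 50 nM (final) substrate. Enzyme (10 nM) and compounds were first incubated 15 min at room temperature; enzyme-free buffer wells were negative controls.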
Pol beta inh: qHTS Assay for Inhibitors of DNA Polymerase Beta. Pol beta primer extension/strand displacement, fluorescence kinetic. P06746. actives 1.3% (n = 340,000). Potency, µM (highest dose often 114 µM), for the others: top-dose activity change, negative = inhibition, actives largely listed as inhibitors; also: % is scaled to controls: 0 for no effect and ±100 for the full control effect
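Preincubation: enzyme (10 nM) with compound, 15 min, RT. Reaction: substrate added to 50 nM final. Reads: 0 and 10 min. Analysis: normalized, Hill fit.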
Pol kappa inh-1: qHTS for Inhibitors of Polymerase Kappa; purified Pol kappa, fluorescent DNA synthesis assay, 10 min; Potency, µM (titrated, usually from 107 µM), for inactives: top-dose activity, negative = inhibition, hits mostly inhibitors; actives 0.53% (n = 400,000); AID 588579, 2011; also: % is scaled to controls: 0 for no effect and ±100 for the full control effect
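10 nM Pol kappa preincubated 15 min at room temperature with compounds, then reaction started with substrate at 50 nM final. Fluorescence read kinetically at 0 and 10 min; buffer-only wells served as negative control.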
TbPGK inh: qHTS for inhibitors of Phosphogylcerate Kinase: Hit Validation Screen; shares compounds with Pol kappa inh-1; actives 79% (n = 500); Potency, µM (series often up to 57.5 µM), for the others: at the highest dose activity change, negative = inhibition, most hits filed as inhibitors; TbPGK coupled GAPDH assay, Kinase-Glo luminescence; also: % is scaled to controls: 0 for no effect and ±100 for the full control effect; nearly all actives have a fitted effect of over 65% in size
POLI cherry-pick: qHTS for Inhibitors of Polymerase Iota: Confirmatory Assay for Cherry-picked Compounds; shares compounds with Pol kappa inh-1; Pol iota primer extension, TAMRA/BHQ fluorescence; Potency, µM, most hits filed as inhibitors; actives 77% (n = 1,500); AID 720496, 2013
Pol kappa inh-2: qHTS for Inhibitors of Polymerase Kappa: Confirmatory Assay for Cherry-picked Compounds | shares compounds with Pol eta inh-1 | actives 76% (n = 920) | Potency, µM, usual class: inhibitors | AID 720501, 2013 | purified Pol-kappa, fluorescent strand-displacement substrate
Pol eta inh-2: qHTS for Inhibitors of Polymerase Eta: Confirmatory Assay for Cherry-picked Compounds; shares compounds with Pol eta inh-1; Pol eta primer extension, TAMRA/BHQ fluorescence, 10 min; Potency, µM, most hits filed as inhibitors; actives 64% (n = 2,600); AID 720502, 2013
FEN1 inh-2: qHTS Assay for the Inhibitors of FEN1: Confirmatory Assay for Cherry-picked Compounds; shares compounds with FEN1 inh-1; FEN1 flap cleavage, TAMRA/BHQ2 fluorogenic DNA substrate; Potency, µM, most hits filed as inhibitors; actives 79% (n = 880); AID 720498, 2013; also: nearly all actives have a fitted effect of over 60% in size
Numbers without * were called inactive; [ ] = dose if it differs, or a comment. Calls follow the shape of the dose curve; as a rule, active = well fitted curve in the direction sought with a large enough effect; inconclusive = small, poorly fitted or top-dose-only effect, or another doubt; inactive = no such curve, though single readings can be large; an effect the other way counts as inactive or inconclusive. Potency is read from the fitted curve at half-maximal effect.

What do the screens show for `CCOc1ccccc1-n1c(C)cc(C=O)c1C`?
Pol eta inh-1: -23%; FEN1 inh-1: 5%; WRN helicase inh: 1%; POLI inh: 195%; Pol beta inh: 15%; Pol kappa inh-1: -4%

What do the screens show for `COc1ccc(/C=C/C(=O)NC(=S)Nc2cc([N+](=O)[O-])ccc2O)cc1OC`?
Pol eta inh-1: 25µM*; FEN1 inh-1: 22µM*; WRN helicase inh: -12%[11.6 µM]; POLI inh: 16µM*; Pol beta inh: 18µM*; Pol kappa inh-1: inconclusive; POLI cherry-pick: 75*; Pol eta inh-2: 30*; FEN1 inh-2: 60*

Results for COc1cc(-c2ccc3ncnc(NCc4nc(C)cs4)c3c2)cc(OC)c1OC ?
FEN1 inh-2: inconclusive

Results for O=C1c2cc([N+](=O)[O-])cc3cc([N+](=O)[O-])cc(c23)C(=O)N1c1ccccn1 ?
Pol eta inh-1: 16µM*; FEN1 inh-1: inconclusive; WRN helicase inh: inconclusive; POLI inh: inconclusive; Pol beta inh: inconclusive; Pol kappa inh-1: inconclusive; POLI cherry-pick: 67*; Pol kappa inh-2: 21*; Pol eta inh-2: 30*

Results for CCNC(=O)COc1ccc(/C=N/NC(=O)c2cccnc2)cc1OC ?
Pol eta inh-1: 1%; FEN1 inh-1: -10%; WRN helicase inh: -1%; POLI inh: -1%; Pol beta inh: 45%; Pol kappa inh-1: 0%

Results for COc1ccc(CNC(=O)c2cc3c(=O)n4cccc(C)c4nc3s2)cc1 ?
Pol eta inh-1: -11%; FEN1 inh-1: 16%; POLI inh: 15%; Pol beta inh: 6%; Pol kappa inh-1: 9%

Results for Cc1ccc(-c2nc3c4ccccc4[nH]c(=O)n3n2)cc1 ?
Pol eta inh-1: inconclusive; FEN1 inh-1: -4%; POLI inh: 26%; Pol beta inh: -20%; Pol kappa inh-1: 12%; POLI cherry-pick: inconclusive; Pol eta inh-2: inconclusive

Results for O=C(C[N+]12CN3CN(CN(C3)C1)C2)c1ccc(Br)cc1 ?
FEN1 inh-1: 3%; POLI inh: -7%; Pol kappa inh-1: -17%

What do the screens show for `Cc1cc(C)n2nc(C(=O)N/N=C/c3c4ccccc4cc4ccccc34)nc2n1`?
Pol eta inh-1: inconclusive; FEN1 inh-1: 45µM*; WRN helicase inh: inconclusive; POLI inh: -1%; Pol beta inh: inconclusive; Pol kappa inh-1: -16%; POLI cherry-pick: 67*; Pol eta inh-2: inconclusive; FEN1 inh-2: inconclusive

How did Cc1cccc(C2=N[C@@H](Cc3ccccc3)CO2)c1 do in these assays?
Pol kappa inh-1: -21%

How did CCOc1ccc(S(=O)(=O)Nc2cc(SCC(=O)O)c(O)c3ccccc23)cc1 do in these assays?
Pol eta inh-1: 45µM*; FEN1 inh-1: inconclusive; WRN helicase inh: 79µM*; POLI inh: 10µM*; Pol beta inh: inconclusive; Pol kappa inh-1: -32%; POLI cherry-pick: inconclusive; Pol eta inh-2: inconclusive; FEN1 inh-2: 67*

How did O=C(O)c1ccc(N2C(=O)c3cccc4c(C(=O)O)ccc(c34)C2=O)cc1 do in these assays?
Pol eta inh-1: 3.5µM*; FEN1 inh-1: 50µM*; WRN helicase inh: 50µM*; POLI inh: 8.9µM*; Pol beta inh: 6.3µM*; Pol kappa inh-1: 20µM*; TbPGK inh: 16µM*; POLI cherry-pick: 15*; Pol eta inh-2: 3.4*; FEN1 inh-2: 21*

What do the screens show for `c1coc(CNc2ncnc3c2nc2n3CCCC2)c1`?
FEN1 inh-1: -3%; POLI inh: 3%; Pol kappa inh-1: 2%

How did C=C(C)C(=O)Nc1ccc2c(c1)OCCOCCOCCO2 do in these assays?
Pol eta inh-1: 22µM*; FEN1 inh-1: inconclusive; WRN helicase inh: inconclusive; POLI inh: inconclusive; Pol beta inh: 10µM*; Pol kappa inh-1: 79µM*; TbPGK inh: inconclusive; Pol eta inh-2: 19*

What do the screens show for `COc1cccc(-n2c(SCc3cc(=O)oc4cc(O)c(O)cc34)nc3ccccc3c2=O)c1`?
Pol eta inh-1: 3.2µM*; FEN1 inh-1: 50µM*; WRN helicase inh: 28µM*; POLI inh: 7.9µM*; Pol beta inh: 3.2µM*; Pol kappa inh-1: 32µM*; POLI cherry-pick: 7.5*; Pol eta inh-2: 12*; FEN1 inh-2: 27*

What do the screens show for `O=C(COC(=O)c1ccc([N+](=O)[O-])o1)NC1CCCCC1`?
Pol eta inh-1: inconclusive; FEN1 inh-1: inconclusive; WRN helicase inh: -2%[11.6 µM]; POLI inh: 79µM*; Pol kappa inh-1: -21%; POLI cherry-pick: inconclusive; Pol eta inh-2: inconclusive; FEN1 inh-2: 6.7*
